The values below come from PubChem BioAssay (NCATS).

Molecules are shown by their SMILES. Where “and” joins values, the source holds several entries; their conditions need not be identical. Equal entries are not always repeated. Results filed as inconclusive are left out. Entries that show only a call come without a potency. Calls of active or inactive are those of the source. Unless noted, calls follow the shape of the dose curve; as a rule, active = well fitted curve in the direction sought with a large enough effect; inconclusive = small, poorly fitted or top-dose-only effect, or another doubt; inactive = no such curve, though single readings can be large; an effect the other way counts as inactive or inconclusive.

Assay [1] has as its target 3',5'-cyclic-AMP phosphodiesterase 4B (Homo sapiens) (UniProt Q07343). Nature of the assay: qHTS Assay for Inhibitors of PDE-IV (AID 607; active = well fitted activation curve with a large enough effect in the main read-out, with a control signal flat, not every such curve was filed as active). To be noted: HEK293 ACTOne CNG channel cells, membrane potential fluorescence; series mostly up to 22.9 µM. In a few lines: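 ACTOne HEK293 cells carry a modified cAMP-gated CNG channel and express endogenous PDE4; plated 1000 cells/well, compounds up to 22.9 uM final. Membrane-potential dye fluorescence (ex 535/em 590) was read; parental cells received 10 uM forskolin + 100 uM RO 20-1724.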

Assay [2] deals with Cytochrome P450 2D6 (Homo sapiens) (UniProt P10635). Nature of the assay: qHTS Assay for Inhibitors and Substrates of Cytochrome P450 2D6 (AID 891). Also: nearly all actives have a fitted effect of over 60% in size. Also: potency is read from the fitted curve at half-maximal effect. The following applies: recombinant CYP2D6, luciferin-ME EGE luminescence; series mostly up to 57.1 µM. In a few lines:
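Human CYP2D6 (5 nM) with 30 uM Luciferin-ME EGE (at Km) in 100 mM KPO4, compound preincubated 10 min, then NADPH regeneration system for 60 min at room temperature. Luciferin read by luminescence; normalized to 1.43 uM quinidine.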
On the technique in general: In qHTS, concentration-response curves come from the screen itself.

Assay [3] addresses Cytochrome P450 3A4 (Homo sapiens) (UniProt P08684). Nature of the assay: qHTS Assay for Activators of Cytochrome P450 3A4 (AID 885). Also: nearly all actives have a fitted effect of over 65% in size. Also: potency is read from the fitted curve at half-maximal effect. To be noted: recombinant CYP3A4, Luciferin-PPXE luminescence, 60 min; series mostly up to 57.1 µM. In a few lines: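 20nM CYP3A4 + 25uM Luciferin-PPXE (=KM), 200mM KPO4; cpd 10 min RT; NADPH regen, 60 min RT; stop w/ detection buffer, 20 min; luminescence. Normalized to 57 uM ketoconazole.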

Assay [4] has the same target. Nature of the assay: qHTS Assay for Inhibitors and Substrates of Cytochrome P450 3A4 (AID 884). Also: nearly all actives have a fitted effect of over 50% in size. Also: potency is read from the fitted curve at half-maximal effect. The following applies: recombinant CYP3A4, Luciferin-PPXE luminescence; series mostly up to 57.1 µM. The method, boiled down:
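20 nM human CYP3A4 with 25 uM Luciferin-PPXE (at KM) in 200 mM KPO4, preincubated 10 min with compound; NADPH regeneration started a 60 min RT reaction. Luciferin detected by luminescence, normalized to 57 uM ketoconazole as full inhibition.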

Assay [5] addresses Guanine nucleotide-binding protein G(i) subunit alpha-1 (Homo sapiens) (UniProt P63096). In words: qHTS Assay for Inhibitors of RGS12 GoLoco Motif Activity (Green Fluorophore) (AID 879).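 Also: negative values mean loss of peptide binding seen as reduced polarization.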 To be noted: Galphai1/FITC-RGS12 GoLoco peptide, fluorescence polarization; series mostly up to 57.1 µM. The method, boiled down:
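Fluorescence polarization assay: 50 nM Gαi1 with 10 nM FITC-labeled RGS12 GoLoco peptide in 10 mM Tris pH 7.5, 150 mM NaCl, 0.1 mM GDP, 0.05% NP40, 10 min at room temperature with compound.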

The target of assay [6] is Cytochrome P450 2C9 (Homo sapiens) (UniProt P11712). Nature of the assay: qHTS Assay for Inhibitors and Substrates of Cytochrome P450 2C9 (AID 883). Also: potency is read from the fitted curve at half-maximal effect; nearly all actives have a fitted effect of over 60% in size. To be noted: recombinant CYP2C9, luciferin-H luminescence, 60 min; series mostly up to 57.1 µM. In a few lines: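 Turnover of Luciferin-H (100uM, KM) by 10nM human CYP2C9 was measured over 60 min at 37C with NADPH regeneration; inhibitors and some substrates reduce luminescence. Data normalized to sulphaphenazole 57uM.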
Chain of Cytochrome P450 2C9 (Homo sapiens) (P11712 whole entry, looked up): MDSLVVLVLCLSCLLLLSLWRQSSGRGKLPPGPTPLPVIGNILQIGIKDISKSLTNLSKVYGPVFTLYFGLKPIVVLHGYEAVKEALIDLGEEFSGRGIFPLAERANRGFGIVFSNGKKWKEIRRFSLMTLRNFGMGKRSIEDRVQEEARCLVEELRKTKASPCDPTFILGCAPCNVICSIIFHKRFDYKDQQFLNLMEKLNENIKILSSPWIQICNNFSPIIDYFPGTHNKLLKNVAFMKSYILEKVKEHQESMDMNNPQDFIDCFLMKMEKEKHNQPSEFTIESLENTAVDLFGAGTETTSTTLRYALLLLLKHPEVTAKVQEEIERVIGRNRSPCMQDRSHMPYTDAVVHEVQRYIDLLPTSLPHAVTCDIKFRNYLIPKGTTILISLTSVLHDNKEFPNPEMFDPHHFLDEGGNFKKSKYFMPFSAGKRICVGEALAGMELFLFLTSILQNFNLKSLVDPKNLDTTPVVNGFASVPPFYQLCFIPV

Chain of Cytochrome P450 3A4 (Homo sapiens) (P08684 whole entry, looked up): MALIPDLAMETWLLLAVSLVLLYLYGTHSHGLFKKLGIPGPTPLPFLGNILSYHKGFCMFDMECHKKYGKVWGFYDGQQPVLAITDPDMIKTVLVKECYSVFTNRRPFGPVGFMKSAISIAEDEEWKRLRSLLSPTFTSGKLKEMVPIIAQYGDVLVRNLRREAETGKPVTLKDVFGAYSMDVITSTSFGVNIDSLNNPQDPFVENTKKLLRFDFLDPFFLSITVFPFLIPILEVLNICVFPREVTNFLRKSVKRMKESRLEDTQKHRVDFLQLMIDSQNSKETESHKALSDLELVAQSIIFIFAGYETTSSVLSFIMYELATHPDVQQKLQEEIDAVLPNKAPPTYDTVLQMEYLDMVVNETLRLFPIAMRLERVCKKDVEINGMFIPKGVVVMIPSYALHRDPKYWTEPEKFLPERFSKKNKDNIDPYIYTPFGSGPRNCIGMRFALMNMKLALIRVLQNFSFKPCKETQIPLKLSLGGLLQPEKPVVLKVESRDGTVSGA
Chain of Guanine nucleotide-binding protein G(i) subunit alpha-1 (Homo sapiens) (P63096 whole entry, looked up): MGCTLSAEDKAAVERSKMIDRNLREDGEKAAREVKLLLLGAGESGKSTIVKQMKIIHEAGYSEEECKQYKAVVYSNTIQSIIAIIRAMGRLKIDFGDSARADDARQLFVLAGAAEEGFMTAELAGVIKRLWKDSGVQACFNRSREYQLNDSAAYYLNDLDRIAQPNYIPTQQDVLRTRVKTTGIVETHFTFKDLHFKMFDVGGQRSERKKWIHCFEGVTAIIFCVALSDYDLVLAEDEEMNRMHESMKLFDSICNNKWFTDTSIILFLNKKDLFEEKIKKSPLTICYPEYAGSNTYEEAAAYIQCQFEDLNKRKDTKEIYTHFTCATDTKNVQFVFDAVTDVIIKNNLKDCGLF
Chain of 3',5'-cyclic-AMP phosphodiesterase 4B (Homo sapiens) (Q07343 whole entry, looked up): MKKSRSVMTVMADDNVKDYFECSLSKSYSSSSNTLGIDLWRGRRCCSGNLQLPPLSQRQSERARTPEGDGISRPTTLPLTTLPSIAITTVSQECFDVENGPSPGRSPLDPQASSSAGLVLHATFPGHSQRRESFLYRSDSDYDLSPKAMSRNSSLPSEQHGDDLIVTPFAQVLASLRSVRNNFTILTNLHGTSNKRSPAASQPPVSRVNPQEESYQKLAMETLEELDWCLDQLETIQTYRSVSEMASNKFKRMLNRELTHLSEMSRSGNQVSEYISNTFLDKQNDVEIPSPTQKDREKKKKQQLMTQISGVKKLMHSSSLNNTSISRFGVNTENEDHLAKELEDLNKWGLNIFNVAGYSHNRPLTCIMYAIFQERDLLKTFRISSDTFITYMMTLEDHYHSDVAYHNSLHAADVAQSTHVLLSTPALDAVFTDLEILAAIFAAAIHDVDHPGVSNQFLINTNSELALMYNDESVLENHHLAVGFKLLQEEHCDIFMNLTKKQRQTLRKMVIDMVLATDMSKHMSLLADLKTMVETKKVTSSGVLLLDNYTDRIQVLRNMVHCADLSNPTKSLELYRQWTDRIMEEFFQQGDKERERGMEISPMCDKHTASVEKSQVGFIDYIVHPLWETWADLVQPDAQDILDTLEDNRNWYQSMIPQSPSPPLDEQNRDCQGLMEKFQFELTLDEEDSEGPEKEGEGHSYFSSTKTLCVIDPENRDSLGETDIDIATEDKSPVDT
Chain of Cytochrome P450 2D6 (Homo sapiens) (P10635 whole entry, looked up): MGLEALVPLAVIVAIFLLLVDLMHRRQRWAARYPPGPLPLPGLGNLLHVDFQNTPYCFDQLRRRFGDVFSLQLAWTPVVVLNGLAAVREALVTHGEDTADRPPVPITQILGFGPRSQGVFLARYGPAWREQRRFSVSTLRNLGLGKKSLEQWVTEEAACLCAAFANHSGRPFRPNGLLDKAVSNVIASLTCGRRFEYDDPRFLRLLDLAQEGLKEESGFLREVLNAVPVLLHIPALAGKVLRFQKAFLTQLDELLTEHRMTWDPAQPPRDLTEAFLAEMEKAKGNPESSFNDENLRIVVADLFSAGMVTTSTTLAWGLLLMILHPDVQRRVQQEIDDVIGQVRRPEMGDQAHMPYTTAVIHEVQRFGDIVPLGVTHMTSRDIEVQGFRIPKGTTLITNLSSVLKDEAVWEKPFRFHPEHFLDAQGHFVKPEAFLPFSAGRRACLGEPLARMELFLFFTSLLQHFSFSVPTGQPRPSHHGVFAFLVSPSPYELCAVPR

As to `CSC(=N)N`, the Potency entry in assay [1] was “inactive”. In assay [2], the Potency is 0.0501 µM (active). In the case of `CCCn1c(=O)c2c(ncn2C)n(CCC)c1=O`, in assay [3], the Potency entry is “inactive”.

As to `CC(C)Cn1c(=O)n(C)c(=O)c2[nH]cnc21`, the Potency in assay [4] was 3.98 µM (active) and 15.8 µM (active) and 12.6 µM (active). Moreover, the Potency entry in assay [3] was “inactive”. Turning to `CC(C)(C)c1ccc(/C=C/C(=O)Nc2ccc3c(c2)OCCO3)cc1`, the Potency result in assay [4] is “inactive”. With `COC(=O)[C@H](NC(=O)c1cc(-c2ccccc2)nc2ccccc12)c1ccccc1`, in assay [5], the Potency result is “inactive”. `c1ccc(C(NCCNC(c2ccccc2)c2ccccc2)c2ccccc2)cc1`: in assay [4], the Potency result was “inactive”. Besides, the Potency in assay [3] was 5.01 µM (active). Turning to `NC1CONC1=O` (stereo not drawn), the Potency result in assay [3] was “inactive”. For the compound `N=C(N)SCCc1cnc[nH]1`, the Potency result in assay [1] and in assay [3] was “inactive” throughout. For the same compound, the Potency in assay [2] is 6.31 µM (active). Take `CC(C)(C)c1cc(/C=C(\C#N)C(N)=S)cc(C(C)(C)C)c1O`: the Potency result in assay [5] and in assay [3] was “inactive” throughout. Further, in assay [4], the Potency is 3.98 µM (active). In the case of `O=C1OC(=O)C2C3CCC(O3)C12` (stereo not drawn), the Potency entry in assay [4] is “inactive”. On to `CC[C@H](NC(=O)c1c(C)c(-c2ccccc2)nc2ccccc12)c1ccccc1`, for which the Potency result in assay [5] and in assay [2] was “inactive” throughout. In addition, the Potency in assay [6] is 12.6 µM (active). For `Cn1c(=O)c2[nH]c(C3CCCC3)nc2n(C)c1=O`, the Potency result in assay [5] and in assay [3] was “inactive” each time. Also, the Potency in assay [4] is 39.8 µM (active).

As to `O=C1NC(=O)c2cc(Nc3ccccc3)c(Nc3ccccc3)cc21`, the Potency result in assay [5] and in assay [3] was “inactive” throughout. The Potency in assay [4] was 1.58 µM (active). As for `CCCCCCCCCCC(C)(C)C(=O)Nc1c(OC)cc(OC)cc1OC`, in assay [4], the Potency is 7.94 µM (active). Besides, the Potency entry in assay [3] was “inactive”. For the compound `COc1cc(N)c(Cl)cc1C(=O)OCCN1CCCCC1`, the Potency result in assay [5] and in assay [3] was “inactive” in each case. The Potency in assay [4] is 15.8 µM (active).

For `CN(C)CCCc1cc(C(=O)Nc2ccc(-c3ccncc3)cc2)ccc1O`, in assay [3], the Potency result is “inactive”. Moreover, the Potency in assay [2] is 5.01 µM (active). As for `CC1=C(/C=C/C(C)=C/C=C/C(C)=C\C(=O)O)C(C)(C)CCC1`, the Potency result in assay [4] was “inactive”. As to `N[C@@H](Cc1ccc(O)c(I)c1)C(=O)O`, the Potency result in assay [5] and in assay [4] was “inactive” in each case. In the case of `Nc1ccc(-c2ccc3ccccc3n2)cc1`, the Potency in assay [4] is 3.98 µM (active). In addition, in assay [3], the Potency entry was “inactive”. As for `Nc1nc2c(cnn2CCc2ccccc2)c2nc(-c3ccco3)nn12`, in assay [4], the Potency was 31.6 µM (active). Further, the Potency entry in assay [3] was “inactive”.

`C=C(C)C1CC=C(C(=O)O)CC1` (stereo not drawn): the Potency entry in assay [4] was “inactive”. For `Nc1ccc(-c2nc3ccc(-c4nc5ccc(N)cc5[nH]4)cc3[nH]2)cc1`, the Potency in assay [4] is 0.0631 µM (active). In assay [3], the Potency result is “inactive”. Take `CN1C2CCC1CC(OC(c1ccccc1)c1ccccc1)C2` (stereo not drawn): in assay [4], the Potency entry is “inactive”. As for `Cc1ccc([N+](=O)[O-])cc1S(=O)(=O)N(C)C`, the Potency entry in assay [4] and in assay [3] was “inactive” each time. Regarding `c1ccc2c(c1)CC(N1CCN(c3cccc4c3OCCO4)CC1)C2`, in assay [4], the Potency result was “inactive”. Further, the Potency in assay [3] is 25.1 µM (active).
